High-throughput results (PubChem BioAssay)
Marburg entry inh – qHTS for inhibitors of binding or entry into cells for Marburg Virus | Marburg virus pseudotyped entry inhibition, cell reporter | Potency, µM (series often up to 37.8 µM), without a hit: at the top dose activity change, negative = inhibition, hits mostly inhibitors | actives 1.8% (n = 300,000) | AID 540276, 2011; calls by dose curve; tested in HEK293 cells; note: potency is the fitted concentration of half-maximal effect; % is set by controls: 0 for no effect and ±100 for the full control effect
CHX counter – Cycloheximide Counterscreen for Small Molecule Inhibitors of Shiga Toxin; cell reporter, cycloheximide protein synthesis inhibition counterscreen; max response, %; actives 12% (n = 300,000); AID 2314, 2010; in the data active = max response mostly above about 13%, no sharp cut-off; inactive = mostly below about 14%; note: read at 38.3 µM for the half of the compounds with a filed dose; 0% is about no effect
Shiga toxin inh – A qHTS for Small Molecule Inhibitors of Shiga Toxin; actives 9.2% (n = 290,000); Vero cells, Shiga toxin protein synthesis inhibition reporter; inhibition, % at 38.7 µM; in the data active = inhibition mostly above about 28%, no sharp cut-off; inactive = mostly below about 43%; note: 0% is about no effect
LASV entry inh – qHTS for Inhibitors of binding or entry into cells for Lassa Virus. Potency, µM (series often up to 37.9 µM), without a hit: at the highest dose activity change, negative = inhibition, actives largely listed as inhibitors. actives 1.2% (n = 300,000). Lassa virus pseudotype entry inhibition, cell reporter; calls by dose curve; tested in HEK293 cells; note: potency is the fitted concentration of half-maximal effect; % is set by controls: 0 for no effect and ±100 for the full control effect; nearly all actives have a fitted effect of over 50% in size
AMA1-RON2 inh – qHTS for Inhibitors of AMA1-RON; Towards Development of Antimalarial Drug Lead: Primary Screen; Plasmodium falciparum AMA1 (3D7) - RON2 peptide interaction; AlphaScreen AMA1-biotinylated RON2 peptide binding; Potency, µM (doses to about 58.2 µM), inactives show at the highest dose activity change, negative = inhibition, hits mostly inhibitors; actives 0.2% (n = 360,000); active = well fitted inhibition curve with a large enough effect; inconclusive = small, poorly fitted or top-dose-only effect; inactive = no such curve, though single readings can be large or run the other way;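 note: potency is the fitted concentration of half-maximal effect; 0% = vehicle wells and -100% = peptide control; nearly all actives have a fitted effect of over 45% in size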
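AMA1 (3D7) with his tag at 25 nM final met compounds first, then biotinylated RON2 peptide at 25 nM; detection used donor plus acceptor beads, 10 µg/mL apiece, read by AlphaScreen after 30 min at room temperature.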
* = called active by the depositor; ? = inconclusive; / = not tested or not shown; + = active, no number; [ ] = another dose, or the depositor's remark. Shown is part of a subset that was picked to be rich in hits.

SMILES	Marburg entry inh	CHX counter	Shiga toxin inh	LASV entry inh	AMA1-RON2 inh
CCC(=O)c1ccc(OCc2ccc(C(=O)OC)cc2)cc1	10µM*	113*	100*	?	12%
CCCN(C)C1CN(Cc2cn(Cc3cc(C)cc(C)c3)nn2)S(=O)(=O)C1 (stereo not drawn)	/	/	/	/	-6%
Cn1c(-c2cccs2)nc2ccccc21	?	35*	125*	6%	3%
Cc1ccc(NC(=O)c2ccc(OC(F)F)cc2)cc1S(=O)(=O)N(C)C	?	29*	0	-22%	0%
CC(/C=N/NC(=O)c1ccc(Cn2cc([N+](=O)[O-])cn2)o1)=C\c1ccccc1	6%[46.1 µM]	26*	72*	6%[46.1 µM]	-3%
CC(C)(C)c1nnc(SCC(=O)c2ccccc2)n(N)c1=O	?	57*	63*	2%	10%
CC(=O)Nc1cccc(Oc2nc(C(F)(F)F)nc3ccccc23)c1	0%[46.1 µM]	0	-4	24%[46.1 µM]	30%
COc1ccc(-n2cnc3cc(N)ccc32)cc1	6%	13*	12	?	3%
Cc1cc(C(=O)N/N=C/c2ccc([N+](=O)[O-])s2)n[nH]1	?	17*	28	?	23%
Cc1cc(C)c2c(=O)cc(C(=O)Nc3ccc(S(=O)(=O)Nc4onc(C)c4C)cc3)oc2c1	2%[46.1 µM]	/	/	35%[46.1 µM]	/
CC(CC(=O)N1CCN(c2ccccc2)CC1)S(=O)(=O)c1ccc2c(c1)NC(=O)CO2 (stereo not drawn)	?	2	-6	?	2%
CSc1ccccc1OCc1cc(C(=O)NCCc2nc(C)cc(C)n2)no1	/	24*	43*	/	-4%
COc1ccc(S(=O)(=O)N(CC(=O)NCCSc2ccccc2)c2ccc(Cl)cc2)cc1	-18%[46.1 µM]	/	/	-11%[46.1 µM]	/
COc1ccccc1/C=N/NC(=O)c1cccc(OC(F)(F)C(F)F)c1	-4%	18	17	-11%	0%
O=C1CC(N2CCN(Cc3ccccc3)CC2)C(=O)N1 (stereo not drawn)	/	-2	-9	/	31%
CNC(=O)c1ccc(C)c(NC(=O)C2=C(C)OCCS2)c1	/	-3	-15	/	8%
COc1ccc2cc(CNc3ccc(C)cc3)c(=O)n(CC(=O)Nc3cccc(C(F)(F)F)c3)c2c1	/	/	/	-2%[46.1 µM]	/
CCN(CC)C(=O)c1cc(-c2ccc(Cl)cc2)on1	?	/	/	16%[46.1 µM]	/
CCOc1ccc(N(CC(=O)Nc2c(C)n(C)n(-c3ccccc3)c2=O)S(=O)(=O)c2ccc(F)cc2)cc1	?	6	-9	?	-5%
COC(=O)c1nc2cc3c(cc2c(C)c1C(=O)OC)OCO3	8%	4	6	19%	-10%
O=C(Nc1sc2c(c1C(=O)O)CCC2)c1ccccc1Cl	5%	8	/	?	-12%
CCOc1cccc(NC(=O)C2CC(=O)N(c3ccc(F)cc3)C2)c1 (stereo not drawn)	16%	-3	57	-1%	6%
CCOc1ccc(C(=O)Nc2nnc(SCC(=O)NCC3CCCO3)s2)cc1 (stereo not drawn)	/	38*	48	/	-2%
CCOc1ccc(C(=O)C[n+]2cccc3cc(C)ccc32)cc1	7.1µM*	-3	0	?	-10%
COc1ccc(NC(=O)c2cnc3sc(N4CCOCC4)nn3c2=O)c(OC)c1	/	/	/	8%[46.1 µM]	/
SMILES	Marburg entry inh	CHX counter	Shiga toxin inh	LASV entry inh	AMA1-RON2 inh
CCC(C)C(=O)Nc1nc2ccc(OC)cc2s1 (stereo not drawn)	?	42*	71*	?	7%
Cc1cccc(C(=O)c2c(N)sc3c2CCC(C)C3)c1 (stereo not drawn)	1%	59*	126*	11%	-14%
COc1ccc2c(CC(=O)NNC(=O)c3cccs3)coc2c1	10%	/	/	-13%[46.1 µM]	65%
c1cncc(-c2nc(N3CCOCC3)c3c4c(sc3n2)CCC4)c1	?	2	2	1%	0%
CCn1ccnc1CN(C)Cc1nc(CCC(C)C)no1	?	23	37	11%[46.1 µM]	-5%
Nc1ccc2nc(-c3ccccc3)[nH]c2c1	-17%	36*	126*	-13%	-12%
COC(=O)c1ccc2nc(C(F)(F)F)[nH]c2c1	3%	17*	11	-7%	-2%
CCOc1cc(N2CCOCC2)c(OCC)cc1NC(=O)c1cc(S(=O)(=O)N2CCOCC2)ccc1C	0%	/	/	-13%	5%
Cc1ccc(Cl)c(NC(=O)COC(=O)c2cc[n+]([O-])cc2)c1Cl	?	/	/	2%	0%
Cc1ccc(/C=C2\SC(=S)N(CCCC(=O)Nc3ccc(O)cc3)C2=O)cc1	14%[46.1 µM]	18*	39*	?	0%
Cc1cc(NC(=O)CN(C)S(=O)(=O)c2ccc3c(c2)CCC(=O)N3)ccc1Br	?	/	/	-28%[46.1 µM]	/
C/C(=N\Nc1ccc(Cl)c(C(=O)O)c1)c1ccc(N2CCOCC2)cc1	6%[46.1 µM]	118*	156*	-18%	-11%
COc1ccc(NC(=O)COc2ccc3c(c2)OCO3)cc1	10%[46.1 µM]	8	32	-10%[46.1 µM]	-25%
CC(C)c1ccc(NC(=S)Nc2ccc3[nH]c(=O)[nH]c3c2)cc1	/	14	24*	/	53%
CC(C)c1ccc(/C=N/NC(=O)c2c(Cl)cnn2C)cc1	?	46*	+	?	18%
Cc1ccc(SCC(=O)Nc2ccc(S(=O)(=O)Nc3ncccn3)cc2)cc1	?	3	-2	6%	-8%
CNC(=S)S	/	-2	2	/	/
O=C(CSc1cccs1)Nc1ccc2ccccc2c1	-1%	46*	125*	-25%	5%
CSc1ncc(-c2ccccc2)cn1	0%[46.1 µM]	47*	77	16%[46.1 µM]	-13%
CC(C)(C)c1ccc(C(=O)Nc2nnc(SCC(=O)NCC3CCCO3)s2)cc1 (stereo not drawn)	/	56*	110*	/	-7%
CCCCc1nc(NC[C@H]2CCCO2)c(C#N)c2c1COC(C)(C)C2	-13%	/	/	/	/
COc1ccc(-c2cc(=NCCC(=O)O)c3cc(C)ccc3o2)cc1	?	36*	148*	-21%	0%
COc1ccccc1NC(=O)C1=C(C)NC(=O)NC1c1ccccc1[N+](=O)[O-] (stereo not drawn)	5%[46.1 µM]	30*	45*	8%	1%
CCNc1oc(-c2cccc3ccccc23)nc1C#N	8%	27	58*	0%	-12%
COc1ccccc1NC(=O)C(=O)/C=C(\O)c1ccccc1	?	48*	64*	-11%	15%
SMILES	Marburg entry inh	CHX counter	Shiga toxin inh	LASV entry inh	AMA1-RON2 inh
Cc1ccc2nc(Cl)c(/C=C/C(=O)c3ccco3)cc2c1	4%	57*	81*	?	-22%
Cc1cccc(C(=O)N2CCc3cc(-c4csc(NC(=O)CN5CCCC5)n4)ccc32)c1	?	9	9	/	-4%
O=C1c2ccccc2C(c2nnnn2-c2ccc3c(c2)OCCO3)N1CCCn1ccnc1 (stereo not drawn)	/	/	/	/	0%
Cc1nc2ccc(NC(=O)c3cncc(Br)c3)cc2s1	/	32*	102*	/	-2%
CC(C)Cn1c(N)c(C(=O)COC(=O)[C@H](C)NC(=O)c2ccccc2Cl)c(=O)n(C)c1=O	-2%	/	/	-14%[46.1 µM]	-7%
Cc1ccc(N2C(=O)CS(=O)(=O)CC2=O)cc1	?	-7	15	22%[46.1 µM]	2%
